Source: ChEMBL document CHEMBL3433997, “St. Jude Leishmania screening dataset” (2016)

Legend:
Type in all cases: functional
[1] = target: Solute carrier family 2, facilitated glucose transporter member 1 (Homo sapiens) (UniProt P11166); test: ST_JUDE_LEISH: Cytotoxicity at 2uM final concentration against transgenic Leishmania Mexicana promastigotes LmGLUT1 that are glucose transport deficient and complemented with the human glucose transporter GLUT1. Activity is measured by DNA content using SYBR green in vitro
Chain of Solute carrier family 2, facilitated glucose transporter member 1 (Homo sapiens) (P11166 whole entry): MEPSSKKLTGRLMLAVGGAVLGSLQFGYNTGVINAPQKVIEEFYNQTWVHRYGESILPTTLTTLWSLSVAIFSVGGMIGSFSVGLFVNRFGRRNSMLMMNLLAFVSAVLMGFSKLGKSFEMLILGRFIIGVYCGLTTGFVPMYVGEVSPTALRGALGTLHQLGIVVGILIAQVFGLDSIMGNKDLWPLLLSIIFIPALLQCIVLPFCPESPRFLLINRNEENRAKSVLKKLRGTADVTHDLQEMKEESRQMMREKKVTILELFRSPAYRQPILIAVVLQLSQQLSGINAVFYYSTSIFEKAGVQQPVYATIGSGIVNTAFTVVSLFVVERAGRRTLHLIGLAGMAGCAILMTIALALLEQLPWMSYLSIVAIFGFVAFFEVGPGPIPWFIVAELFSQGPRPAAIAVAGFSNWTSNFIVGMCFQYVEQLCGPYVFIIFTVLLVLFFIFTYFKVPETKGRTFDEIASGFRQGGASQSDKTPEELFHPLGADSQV

[2] = target: Hexose transporter 1 (Plasmodium falciparum) (UniProt O97467); test: ST_JUDE_LEISH: Cytotoxicity at 2uM final concentration against transgenic Leishmania Mexicana promastigotes LmPfHT that are glucose transport deficient and complemented with the Plasmodium falciparum hexose transporter. Activity is measured by DNA content using SYBR green in vitro
[3] = target: Glucose transporter (Leishmania mexicana) (UniProt O61059); test: ST_JUDE_LEISH: Cytotoxicity at 2uM final concentration against transgenic Leishmania Mexicana promastigotes LmGT2 that are glucose transport deficient and complemented with the L. Mexicana glucose transporter 2. Activity is measured by DNA content using SYBR green in vitro

Row | Structure (SMILES) | inhibition [1] [%] | inhibition [2] [%] | inhibition [3] [%]
1 | CC(C)(C)c1ccc(NC(=O)c2ccc(CN3CCCN(Cc4ccc(F)cc4)CC3)cc2)cc1 | 2.24 | -1.93 | 1.74
2 | CCCCCCCn1c(=N)n(CC(O)c2ccc(Cl)c(Cl)c2)c2ccccc21 (stereo not drawn) | 8.14 | 7.92 | 13.2
3 | CN1CCCC(CN2CCN(Cc3ccc(-c4ccc(-c5nc6ccccc6[nH]5)cc4)cc3)CC2)C1 (stereo not drawn) | 13 | 15.9 | 7.8
4 | CCC(C)NS(=O)(=O)c1ccc2nc(Nc3ccc(C)cc3)n([C@H](C)C(C)(C)C)c2c1 (stereo partly drawn) | 2.68 | 0.25 | -0.82
5 | Cc1ccc(CON2C(N)=NC(N)=NC23CCCCC3)c2ccccc12 | 3.13 | 2.42 | 4.18
6 | Cc1[nH]c(C)c(-c2ccc(-c3ccc(C(F)F)cc3)nc2)c(=O)c1Cl | 2.19 | 3.08 | 2.57
